Measured values published in PubChem BioAssay AID743255 (National Center for Advancing Translational Sciences (NCATS), 2014).
Out of some 390,000 compounds screened, about 910 (0.23%) were called active. Inconclusive results (about 5%) are left out. Calls come from the whole dose curve; as a rule, active = well fitted inhibition curve with a large enough effect; inconclusive = small, poorly fitted or top-dose-only effect; inactive = no such curve, though single readings can be large or run the other way. For the sample, actives were picked, then their nearest neighbours and some compounds at random.

biological target: Ubiquitin carboxyl-terminal hydrolase 1 (Homo sapiens) (UniProt O94782); experiment: Inhibitors of USP1/UAF1: Primary Screen; conditions: recombinant USP1/UAF1, Ub-Rhodamine cleavage fluorescence; series mostly up to 57.1 µM; activity change, negative = inhibition: at the top concentration; note: nearly all actives have a fitted effect of over 60% in size
In short: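 High-throughput fluorogenic screen: 1nM USP1/UAF1 complex, Ub-Rho substrate 150nM final, 50mM HEPES pH 7.8 with 0.5mM EDTA, 0.1 mg/ml BSA, 1mM TCEP and 0.01% Tween-20.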
% is set by controls: 0 for no effect and ±100 for the full control effect; potency is the fitted concentration of half-maximal effect.

Chain of Ubiquitin carboxyl-terminal hydrolase 1 (Homo sapiens) (O94782 whole entry, looked up): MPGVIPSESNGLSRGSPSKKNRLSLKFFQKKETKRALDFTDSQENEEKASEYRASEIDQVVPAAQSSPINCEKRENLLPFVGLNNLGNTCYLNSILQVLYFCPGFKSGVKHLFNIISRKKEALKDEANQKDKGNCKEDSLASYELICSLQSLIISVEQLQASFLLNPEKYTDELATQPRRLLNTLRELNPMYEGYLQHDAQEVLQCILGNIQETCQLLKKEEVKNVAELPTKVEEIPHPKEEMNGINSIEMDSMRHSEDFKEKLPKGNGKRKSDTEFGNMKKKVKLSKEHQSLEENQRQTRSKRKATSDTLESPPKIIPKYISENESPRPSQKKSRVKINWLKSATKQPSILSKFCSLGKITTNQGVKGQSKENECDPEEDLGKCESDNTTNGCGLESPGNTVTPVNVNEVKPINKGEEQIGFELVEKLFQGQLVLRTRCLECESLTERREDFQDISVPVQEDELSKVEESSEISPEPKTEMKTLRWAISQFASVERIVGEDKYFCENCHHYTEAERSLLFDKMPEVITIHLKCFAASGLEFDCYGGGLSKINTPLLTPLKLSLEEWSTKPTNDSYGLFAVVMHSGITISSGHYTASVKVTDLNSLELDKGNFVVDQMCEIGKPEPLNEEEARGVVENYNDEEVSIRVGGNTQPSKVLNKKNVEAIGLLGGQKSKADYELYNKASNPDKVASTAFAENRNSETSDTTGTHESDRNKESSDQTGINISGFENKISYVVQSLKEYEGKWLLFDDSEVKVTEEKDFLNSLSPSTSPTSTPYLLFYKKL

SMILES	activity change, negative = inhibition	Potency
O=C(NCc1ccccc1)c1cc(-c2cccc(Cl)c2)on1	-5.34% (inactive)	–
CCN(CC)CCNC(=O)Cn1ncc2c3ccccc3n(Cc3ccccc3C)c2c1=O	-16.9% (inactive)	–
CCN(CC)CCCC(C)n1c2nc(=O)[nH]c(=O)c-2nc2cc(Cl)ccc21 (stereo unspecified)	–	25.1 µM (active)
CC(C)NC(=O)c1nn(-c2ccccc2F)nc1CO	10.8% (inactive)	–
CCN(CC)c1ccc(NC(=O)CN2C(=O)c3cccnc3Oc3ccc(Cl)cc32)c(C)c1	-7.26% (inactive)	–
Cc1c(-c2nsc(NC(=O)c3cccc(Cl)c3)n2)nnn1-c1ccccc1C(F)(F)F	-1.05% (inactive)	–
O=C(/C=C/c1ccc(N2CCOCC2)cc1)c1ccccc1	–	25.1 µM (active)
Oc1ccc(N=Cc2sc3ccccc3c2Cl)cc1	–	25.1 µM (active)
Cc1cc(C)c2sc(NC(=O)c3ccc(S(=O)(=O)N4CCCC4)cc3)nc2c1	-22.5% (inactive)	–
O=C(CC(c1cccs1)N1Cc2ccccc2C1=O)Nc1ccc(F)c(F)c1 (stereo unspecified)	-15.1% (inactive)	–
COc1cc(OC)c(NC(=O)c2c3c(nn2C)-c2ccccc2SC3)cc1Cl	-25.8% (inactive)	–
Cc1ccc(NC(=O)NC(C)c2c(-n3cccc3)sc(C)c2C)c(C)c1 (stereo unspecified)	-21.7% (inactive)	–
COc1cccc(CNC(=O)C2CCN(S(=O)(=O)c3ccc4c(ccn4C)c3)CC2)c1	2.96% (inactive)	–
CCCCOc1ccc(C(=O)N2CC(=O)Nc3ccc(Br)cc3C2c2ccc(F)cc2)cc1 (stereo unspecified)	-19.8% (inactive)	–
CCC(=O)Nc1c(C(=O)N2CCN(c3ccc(F)cc3)CC2)oc2ccccc12	-18.1% (inactive)	–
CCN1CCC(N(Cc2ccc(F)cc2)C(=O)Nc2cc(C)ccc2C)CC1	-12.8% (inactive)	–
CCC(=O)N1c2ccccc2CC1C(=O)N1CCN(c2ccccc2)CC1 (stereo unspecified)	-26.3% (inactive)	–
CCOc1ccc(CNC(=O)C2CCN(c3nnc(-n4cccc4CNc4ccc(C)cc4)s3)CC2)cc1OC	8.02% (inactive)	–
CCCCS(=O)(=O)c1oc(-c2cccs2)nc1S(=O)(=O)c1ccccc1	-25.3% (inactive)	–
O=C(CSc1oc(-c2ccc(F)cc2)nc1S(=O)(=O)c1ccc(Br)cc1)NC1CCCCC1	-4.45% (inactive)	–
CCOC(=O)c1ccc(NC2=CC(c3ccc(OCC)cc3)N(c3ccc(C(=O)OCC)cc3)C2=O)cc1 (stereo unspecified)	-18.2% (inactive)	–
Oc1c(C=Nc2cccc3nsnc23)ccc2ccccc12	–	25.1 µM (active)
COC(=O)CN1C(=O)CSc2ccc(S(=O)(=O)Nc3cc(C)ccc3C)cc21	-7.07% (inactive)	–

SMILES	activity change, negative = inhibition	Potency
COCCCNC(=O)c1ccc(NC(=O)c2nsc3ccccc23)cc1	-13.5% (inactive)	–
CCOC(=O)c1cnc2c(C)cc(C)cc2c1Nc1ccc(N2CCOCC2)cc1	-5.54% (inactive)	–
C[n+]1ccc(/C=C/c2c[nH]c3ccccc23)cc1	–	28.2 µM (active)
CC1Cc2cc(S(=O)(=O)CCC(=O)Nc3ccc(F)c(Cl)c3)ccc2N1C(=O)C1CC1 (stereo unspecified)	-4.08% (inactive)	–
N#Cc1ccc(C2=CC(=O)C[C@H](c3ccc(Cl)cc3)C2)cc1	-5.63% (inactive)	–
CCC(C)N1C(=O)S/C(=C/c2ccc(Sc3nc4ccccc4[nH]3)o2)C1=O (stereo unspecified)	-9.54% (inactive)	–
Fc1ccc(CN2CCc3nc(Nc4ccccc4)ncc3C2)cc1F	-10.4% (inactive)	–
Cc1cc(C)nc(NS(=O)(=O)c2ccc(NC(=O)c3cc(=O)c4ccc(C)c(C)c4o3)cc2)n1	-20.7% (inactive)	–
O=C(CSc1nc(=O)n(Cc2cccnc2)c2c1CCC2)Nc1ccc(F)cc1F	-30.9% (inactive)	–
COc1cccc(NC(=O)Cn2c(=O)cc(C)c3c(C)nn(-c4cccc(F)c4)c32)c1	0.827% (inactive)	–
Cc1ccc(-c2nc3ccccn3c2Nc2c(C)cccc2C)o1	-23.3% (inactive)	–
COc1cc(C(=O)N2CCN(c3ccc(Nc4ccc(C)cc4)nn3)CC2)cc(OC)c1OC	-11.5% (inactive)	–
O=C(NCC(c1ccco1)S(=O)(=O)c1cccs1)c1ccc(F)cc1 (stereo unspecified)	5.88% (inactive)	–
Cc1ccccc1C(=O)N1CCC(C(=O)Oc2ccc(C#N)cc2)CC1	3.04% (inactive)	–
O=C(CC1N=C2c3ccccc3N=C(SCc3cccc(Cl)c3)N2C1=O)NCc1ccc2c(c1)OCO2 (stereo unspecified)	-5.07% (inactive)	–
COc1ccc(CNC(=O)CS(=O)Cc2nc(-c3cccc(C)c3)oc2C)cc1 (stereo unspecified)	-17.1% (inactive)	–
O=C(OCc1cc(=O)n2nc(C3CC3)sc2n1)c1ccccc1Cl	-4.6% (inactive)	–
O=C(CCn1ccc2cc(S(=O)(=O)N3CCCC3)ccc21)NCc1cccc(Cl)c1	-0.0195% (inactive)	–
Cc1nc(SCCOc2ccc(Cl)cc2)[nH]c(=O)c1Cc1ccccc1	-21.7% (inactive)	–
Cc1oc(-c2ccccc2)nc1Cn1c(SCc2cccc(C(F)(F)F)c2)nc2cccnc21	-31.8% (inactive)	–
CCOC(=O)c1ccc(Nc2cc3ccccc3c(=O)[nH]2)cc1	–	17.8 µM (active)
Cc1ccc(S(=O)(=O)N2CCCc3cc(NS(=O)(=O)c4cc(C)ccc4C)ccc32)cc1	-11.9% (inactive)	–
CCOc1ccc(CCNC(=O)Cn2nc(CC)n3c(cc4sc(CC)cc43)c2=O)cc1OCC	-31.2% (inactive)	–
